High-throughput results: PubChem BioAssay, Emory University Molecular Libraries Screening Center
Measles inh: inhibitors of measles virus growth in cells, primary screen, measles RdRp inhibitor project, cell-based, single point, HTS; 33,000 compounds, 0.1% hits; AID 745, 2007; z-score (no concentration beside the values); infected Vero cells, GFP fluorescence, 64 h; stronger effect = lower value; in the data active = z-score below about -3
The depositor's hits bear a star. This excerpt belongs to a sample that is enriched for hits.

SMILES	Measles inh
Cc1ccccc1C1C=C(c2ccc(F)cc2)Nc2ncnn21 (centres undefined)	-0.28
O=C(CN1CCN(CC(=O)Nc2ccccc2F)CC1)Nc1ccccc1F	2.33
COc1cccc(C(=O)Nc2ccc(S(=O)(=O)Nc3nc(C)cc(C)n3)cc2)c1	0.58
COc1ccc(C2C(C(=O)N3CCN(c4ccccc4F)CC3)CCC(=O)N2c2cc(OC)c(OC)c(OC)c2)cc1 (centres undefined)	0.18
Cc1cc(N2CCN(C)CC2)nc2ccc(NC(=O)Cc3cccc(C(F)(F)F)c3)cc12	-3.15*
C=CCOc1ccc(C2Oc3ccccc3C3CC(c4ccccc4)=NN32)cc1 (centres undefined)	-1.09
O=C(Cc1c(C(=O)O)[nH]c2ccccc12)Nc1ccc(C(F)(F)F)cc1	0.24
COc1ccc(C2Nc3ccc4ccccc4c3C3=C2C(=O)CC(C)(C)C3)c(OC)c1OC (centres undefined)	0.8
Cc1ccnc(NC(=O)c2ccc(C)c([N+](=O)[O-])c2)c1	-0.21
OC(COc1ccc(F)cc1)CN1CCN(c2cccc(Cl)c2)CC1 (centres undefined)	-1.41
CCOc1ccccc1NC(=O)CN1C(=O)C2C3C=CC(C3)C2C1=O (centres undefined)	1.28
Cc1ccc(NC(=O)CN(c2cc(C(F)(F)F)ccc2Cl)S(=O)(=O)c2ccccc2)c(C)c1	-0.46
Cc1ccc(-c2cc(C(F)(F)F)n3ncc(C(=O)N4CCN(Cc5ccccc5)CC4)c3n2)cc1	0.1
CC1CCN(S(=O)(=O)N2CCC(C(=O)NCc3ccccn3)CC2)CC1	0.27
COc1ccccc1OCCCCCCN1CCOCC1	-0.57
Cc1ccc(NC(=O)C2C3NC(=S)NC2(C)Oc2ccccc23)c(C)c1 (centres undefined)	-0.17
CCCCC1=NN(C(=O)c2ccc([N+](=O)[O-])cc2)C(O)(C(F)(F)F)C1 (centres undefined)	2.88
CC(C)(C)c1cc(Br)ccc1OCCCN1CCOCC1	-3.29*
CC1CCN(S(=O)(=O)N2CCCC(C(=O)NC(C)c3ccccc3)C2)CC1 (centres undefined)	-0.17
O=S(=O)(Nc1cccc(C(F)(F)F)c1)c1cnc[nH]1	0.38
COc1cccc(Nc2nc(-c3ccc(OC)c(OC)c3)nc3ccccc23)c1	-2.15
CCOC(=O)C1=C(CC)NC2=C(C(=O)CC(C)(C)C2)C1c1ccccc1F (centres undefined)	-0.7
COc1ccccc1NC(=O)c1cccc([N+](=O)[O-])c1	-0.86
O=C(O)c1ccc(N2C(=O)C3C4C=CC(C4)C3C2=O)cc1 (centres undefined)	0.84
COc1ccccc1N(C)CCNC(=O)c1sc2ncnc(N3CCOCC3)c2c1C	0.36
SMILES	Measles inh
O=C1CCCN2N=C(SCC(=O)N3CCCc4ccccc43)SC2=N1	-0.43
CC(=O)NC(c1ccc(C)cc1)c1cc([N+](=O)[O-])c2cccnc2c1O (centres undefined)	-3.4*
Cc1nn(C(C)(C)C)c(OC(=O)CCc2ccccc2)c1S(=O)(=O)c1ccccc1	0.88
O=C(NC1CC1)c1ccc(CNc2nc(=S)[nH]c3ccccc23)cc1	0.21
Cc1ccc(-c2nnc3n2N=C(c2ccc(O)c(O)c2)CS3)cc1	-0.32
O=[N+]([O-])c1ccc(N2CCCCC2)cc1NCCc1ccccc1	-1.65
CC(=O)C1=NN(c2ccccc2C)C2C(=O)N(c3ccc(Br)cc3)C(=O)C12 (centres undefined)	2.04
S=C1NC(c2ccccc2)=CC(c2ccc(Cl)cc2)N1 (centres undefined)	-0.12
CCN(C(=O)CCS(=O)(=O)c1cc(Br)cc2c1N(C(=O)C1CC1)CC2)c1ccc(F)cc1	1.07
Cc1cc2ccccc2n1CCNS(=O)(=O)c1ccccc1	0.89
O=C(Nc1ccccc1C(=O)O)c1ccc(NC(=O)C(F)(F)F)cc1	-0.3
CCOC(=O)c1cnc2ccc(Br)cc2c1Nc1ccc(O)cc1	0.51
C=C1CSc2nc(=O)c3c4c(sc3n21)CCC4	-3.1*
N=c1n(CCO)c2ccccc2n1CCN1CCCCC1	-0.81
CC(C)(C)c1ccc(OCC(=O)NCCc2ccccc2)cc1	-0.87
c1ccc(Cn2c(CSc3nc4ccccc4o3)nc3ccccc32)cc1	0.21
O=C(Cc1ccccc1)Nc1ccc2oc(-c3ccc(I)cc3)nc2c1	-0.52
CCOc1cccc(C2CC(c3ccc(OC)cc3)=NC(c3ccc(Cl)cc3)N2)c1O (centres undefined)	-0.78
c1ccc(-c2cn3c4ccccc4n(CCN4CCCCC4)c3n2)cc1	-3.08*
COc1ccc(-c2cc(=O)[nH]c(Sc3c(-c4ccccc4)c4cc(Cl)ccc4[nH]c3=O)n2)cc1	-3.28*
CCOC(=O)c1sc(NC(=O)c2sc3cc(Cl)ccc3c2Cl)nc1C	0.05
CCOc1ccc(-n2c(=O)c3c(C)c(C(C)=O)sc3n(Cc3cc(=O)n4cc(Cl)ccc4n3)c2=O)cc1	-1.22
CC(C)N1C(=O)C(O)(CC(=O)c2cccs2)c2ccccc21 (centres undefined)	-0.09
Cc1nc(Nc2ccc(Oc3ccccc3)cc2)c2cc(C)sc2n1	-1.06
CCOc1cccc2c1OC1(C)NC(=S)NC2C1C(=O)Nc1ccc(C)cc1C (centres undefined)	0.33
SMILES	Measles inh
O=c1c2ccccc2nc(SCc2ccncc2)n1Cc1ccco1	-0.13
Cc1cc(N2CCN(C)CC2)nc2ccc(NC(=O)c3cccc(C(F)(F)F)c3)cc12	0.66
O=C(Nc1ccc(I)cc1)c1cccnc1Cl	-1.14
CC(C)(C)c1ccc(S(=O)(=O)Nc2cc(SCC(=O)O)c(O)c3ccccc23)cc1	-0.31
NC(=O)C1CCN(c2ncnc3c2c(-c2ccccc2)cn3-c2ccc(Cl)cc2)CC1	-1.82
O=C(CCN1C(=O)COc2ccccc21)NCCN1CCc2ccccc2C1	-6.44*
N#Cc1ccccc1NC(=O)c1c(O)c2cccc3c2n(c1=O)CC3	-0.21
NS(=O)(=O)c1ccc(CCNC(=O)C2CCCN(S(=O)(=O)c3cccc4nsnc34)C2)cc1 (centres undefined)	-0.81
COc1ccc(-c2c(C(F)(F)F)oc3c(CN4CCCCC4)c(O)ccc3c2=O)cc1OC	0.24
CCCCOC(=O)c1ccccc1N1C(=O)C2C3CCC(C3)C2C1=O (centres undefined)	-0.03
Cc1ccc(NC(=O)C2C3NC(=S)NC2(C)Oc2ccc(Br)cc23)c(C)c1 (centres undefined)	-3.26*
CCOC(=O)C1=C(C)N=C2SCCC(=O)N2C1C=Cc1ccccc1 (centres undefined)	-1.49
O=C(O)c1[nH]c2ccc(Cl)cc2c1CC(=O)N1CCCC1	0.85
Ic1cccc2c1N1CCN2CC1	0.08
CN(C)C=Nc1nc2ccc3c(c2s1)CCCC3	-0.29
CC1CCN(c2ccc([N+](=O)[O-])c(NCCOc3ccc(F)cc3)c2)CC1	0.26
CCOC(=O)C1=C(C)NC(=O)NC1c1cccc(Oc2ccccc2)c1 (centres undefined)	-0.55
Cc1ccccc1C(=O)N1CCC(C(=O)Nc2ccccc2C(F)(F)F)CC1	0.84
O=C(OCCNc1nc(-c2ccccc2)nc2ccccc12)c1cccs1	-0.06
COC(=O)C1(C(F)(F)F)C2C=CC(C2)N1S(C)(=O)=O (centres undefined)	1.45
Cc1[nH]c2ccccc2c1C(Nc1nc2c(s1)CCCC2)c1ccccn1 (centres undefined)	0.09
OCCn1c(-c2ccc(I)cc2)csc1=Nc1cccc(Cl)c1	-0.1
Cc1nc2sc3c(c2c(=O)[nH]1)CCC3	0.5
COc1ccc(C)cc1NC(=O)C1CCN(C(=O)c2ccccc2C)CC1	-0.49
